Sampled rows, rich in hits. Any-hit rate of the full collection: about 31%.
CYP2C9 activ – CYP2C9 (human) activation | recombinant CYP2C9, luciferin-H conversion, luminescence; hits give high values; factor 1 = untreated enzyme, 0 = blocked | activation factor at 5 µM | hit rate 1.4% among 96,000 | AID 1024;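 active = activation factor of 2 or more for CYP2C9 at a 5 µM dose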;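 note: 0 = sulfaphenazole-blocked wells and 1 = vehicle-only wells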
PLAP activator – human PLAP activation; AID 696; activation fold at 20 µM; purified PLAP enzyme, luminescent substrate read-out; hits give high values; hit rate 1.2% among 96,000; in the data active = activation fold above about 2
CYP2C19 activ – increases human CYP2C19 enzyme activity | activation factor at 5 µM | P33261 | recombinant CYP2C19, luciferin-H EGE luminescence; hits give high values; 0 = fully inhibited enzyme, 1 = untreated enzyme | 96,000 tested, under 10 active;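 active = activation factor of at least 2 at 5 µM in the primary screen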;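 note: 0 = wells with 2.5 mM tranylcypromine and 1 = vehicle-only wells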
Target sequence (P33261 whole entry, looked up): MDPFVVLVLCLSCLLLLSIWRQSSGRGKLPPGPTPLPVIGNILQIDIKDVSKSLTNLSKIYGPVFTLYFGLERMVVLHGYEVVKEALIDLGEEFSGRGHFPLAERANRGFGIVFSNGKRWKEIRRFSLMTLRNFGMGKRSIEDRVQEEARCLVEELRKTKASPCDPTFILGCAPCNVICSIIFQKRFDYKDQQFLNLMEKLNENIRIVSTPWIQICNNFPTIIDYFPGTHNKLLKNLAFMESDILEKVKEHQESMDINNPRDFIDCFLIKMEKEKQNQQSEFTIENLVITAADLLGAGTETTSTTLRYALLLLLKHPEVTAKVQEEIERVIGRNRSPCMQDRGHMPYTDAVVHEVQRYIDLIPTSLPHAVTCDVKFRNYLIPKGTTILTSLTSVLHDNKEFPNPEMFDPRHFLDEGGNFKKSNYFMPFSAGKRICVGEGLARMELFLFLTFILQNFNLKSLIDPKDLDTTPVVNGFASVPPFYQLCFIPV
CYP2C9 inh – blocks human cytochrome P450 2C9; inhibition, % at 5 µM; CYP2C9 Supersomes, luciferin-H conversion, luminescence; hit rate 20% among 96,000;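 active = blocking of liver enzyme CYP2C9 beyond about 50% at 5 µM, limit read from the data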
CYP2C19 inh – inhibitors of human CYP2C19 | hit rate 21% among 96,000 | AID 778 | CYP2C19 Supersomes, luciferin-H EGE luminescence, 30 min | inhibition, % at 5 µM | P33261;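 active = CYP2C19 inhibition above a set limit at 5 µM in the primary screen, cut at about 50% in these data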;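 note: plate controls were negative control wells for no effect and 2.5 mM tranylcypromine positive control for full effect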
Numbers without * were called inactive.

SMILES	CYP2C9 activ	PLAP activator	CYP2C19 activ	CYP2C9 inh	CYP2C19 inh
Cc1ccccc1-n1nc(C)c2cc(C(=O)NCc3cccnc3)sc21	0.5	1.5	0.6	54.9*	43.6
S=c1[nH]nc(C2CC2)n1Cc1ccco1	1	1	1	4.0	2.2
CC(=O)Nc1nc(SCCCc2ccccc2)n[nH]1	0.8	2.4*	0.2	18.8	80.4*
Cc1cc(C)nc(N(C#N)Cc2ccc(Br)cc2)n1	0.9	0.8	0.3	5.8	67.8*
CCOC(=O)c1cnn(-c2ccc(C)cc2)c1N	1	0.8	0.8	3.0	18.8
Cn1c(NC(=O)c2cc(Br)ccc2Cl)cc(=O)n(C)c1=O	0.7	0.9	0.4	28.9	59.4*
CC(C)Oc1ccc(C(=O)NC2(C(F)(F)F)N=C3SCCN3C2=O)cc1 (configuration not stated)	0.9	1.1	1.2	14.1	-16.8
CC1(C)Cc2c(c(N3CCCCC3)[nH]c(=S)c2C#N)CS1	0.6	1.2	1	37.9	4.1
CCCCNC(=O)Nc1ccccn1	0.7	1.1	0.8	30.1	15.5
Cc1cccc(-n2nnc(C(=O)Nc3ccc(F)cc3)c2N)c1	2.7*	1	1.1	-166.0	-5.9
CC(C(=O)NCCC1=CCCCC1)N1C(=O)c2ccccc2C1=O (configuration not stated)	0.8	1.1	0.8	22.6	22.8
Cc1cccc(-n2c(SCc3cc(=O)n4ccsc4n3)nc3ccccc3c2=O)c1	0.5	1.3	0.8	49.5	22.0
COc1ccc(NCc2nnc(SCC(=O)Nc3cc(C)cc(C)c3)o2)cc1	1	1.1	0.8	3.9	20.2
CC(C)(C)c1cc(Br)ccc1OCC(=O)Nc1ncn[nH]1	0.7	1.1	0.5	34.0	54.2*
Cc1cc(C(=O)N2CCN(c3cccc(Cl)c3)CC2)c(C)o1	0.4	1	0.6	60.2*	42.2
COc1nnc(-c2ccc(N3CCOCC3)c(NC(=O)c3ccccc3)c2)c2ccccc12	0.3	1.5	0.2	70.0*	80.7*
COc1cc2c(=O)n(CCCN3CCOCC3)c(=S)[nH]c2c(OC)c1OC	0.9	1.2	1	5.6	0.9
CC(C)c1nc(SCC(=O)NCc2ccccc2)n[nH]1	1.1	0.9	0.5	-13.0	54.2*
COc1ccccc1N1CCN(C(=O)C2CCN(S(=O)(=O)N3CCOCC3)CC2)CC1	1.1	1.3	1	-13.4	-3.1
Cc1cc2ccccc2c(=O)n1CC(=O)NCc1ccco1	2.6*	1.4	0.5	-156.4	53.6*
O=C(Cn1nnc(-c2cccs2)n1)OC1CCCCC1	0.6	0.9	0.7	36.9	28.2
OCCN(CCO)c1ncnc2c1oc1ccc(Br)cc12	0.7	1.2	1.1	25.4	-9.4
